# In paper PMC8384837, “Expanding the binding specificity for RNA recognition by a PUF domain”:
# How the values were obtained:
# Assay in all cases: yeast three-hybrid, YBZ-1, SC-Leu-His + 0.5 mM 3-AT, 4 days
# Conditions in all cases: tags: N-Gal4 AD-HA kept; label: inside an RPR1-promoter hybrid RNA with tandem MS2 sites; ssRNA
# [1] = target: PUM1 PUF domain R4-PFF (Homo sapiens, UniProt Q14671 828-1176, N971P;H972F;Q975F)
# In short: (§1)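 A centromeric plasmid in strain YBZ-1 co-expressed Pumilio-1 PUF domain libraries, randomized at the three base-contacting residues of each repeat, with matching RNA elements; the strain carries a LexA–MS2 coat fusion and a HIS3 reporter. After four days on SC-Leu (input) or SC-Leu-His + 0.5 mM 3-AT (selection), the repeat regions were PCR-amplified and Illumina-sequenced. The interaction score is the log change in variant frequency from input to selection, using log2 and a pseudocount of 1 where absent.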
# [2] = target: PUM1 PUF domain R5-GHL (Homo sapiens, UniProt Q14671 828-1176, C1007G;R1008H;Q1011L)
# PUM1 PUF domain R5-GHL, sequence (Q14671 828-1176 C1007G/R1008H/Q1011L): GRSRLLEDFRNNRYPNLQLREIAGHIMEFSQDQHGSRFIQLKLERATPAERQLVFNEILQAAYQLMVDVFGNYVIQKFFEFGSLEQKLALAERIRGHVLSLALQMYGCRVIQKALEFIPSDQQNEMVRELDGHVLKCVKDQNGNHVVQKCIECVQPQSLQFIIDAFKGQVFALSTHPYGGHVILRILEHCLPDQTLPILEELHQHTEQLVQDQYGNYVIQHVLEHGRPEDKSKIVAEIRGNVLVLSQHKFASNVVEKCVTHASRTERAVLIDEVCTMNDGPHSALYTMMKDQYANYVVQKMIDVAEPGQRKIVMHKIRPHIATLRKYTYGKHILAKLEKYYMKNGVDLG
# In short: as §1
# [3] = target: PUM1 PUF domain R8-RFW (Homo sapiens, UniProt Q14671 828-1176, N1122R;Y1123F;Q1126W)
# PUM1 PUF domain R8-RFW, sequence (Q14671 828-1176 N1122R/Y1123F/Q1126W): as the sequence (Q14671 828-1176 C1007G/R1008H/Q1011L) above, with G180C, H181R, L184Q, N295R, Y296F, Q299W counted along it
# In short: as §1
# [4] = target: PUM1 PUF domain R2-LWH (Homo sapiens, UniProt Q14671 828-1176, N899L;Y900W;Q903H)
# PUM1 PUF domain R2-LWH, sequence (Q14671 828-1176 N899L/Y900W/Q903H): as the sequence (Q14671 828-1176 C1007G/R1008H/Q1011L) above, with N72L, Y73W, Q76H, G180C, H181R, L184Q counted along it
# In short: as §1
# [5] = target: PUM1 PUF domain R4-WST (Homo sapiens, UniProt Q14671 828-1176, N971W;H972S;Q975T)
# PUM1 PUF domain R4-WST, sequence (Q14671 828-1176 N971W/H972S/Q975T): as the sequence (Q14671 828-1176 C1007G/R1008H/Q1011L) above, with N144W, H145S, Q148T, G180C, H181R, L184Q counted along it
# In short: as §1
# [6] = target: PUM1 PUF domain R8-QFK (Homo sapiens, UniProt Q14671 828-1176, N1122Q;Y1123F;Q1126K)
# PUM1 PUF domain R8-QFK, sequence (Q14671 828-1176 N1122Q/Y1123F/Q1126K): as the sequence (Q14671 828-1176 C1007G/R1008H/Q1011L) above, with G180C, H181R, L184Q, N295Q, Y296F, Q299K counted along it
# In short: as §1
# [7] = target: PUM1 PUF domain R4-NRS (Homo sapiens, UniProt Q14671 828-1176, H972R;Q975S)
# PUM1 PUF domain R4-NRS, sequence (Q14671 828-1176 H972R/Q975S): as the sequence (Q14671 828-1176 C1007G/R1008H/Q1011L) above, with H145R, Q148S, G180C, H181R, L184Q counted along it
# In short: as §1
# [8] = target: PUM1 PUF domain R4-MPC (Homo sapiens, UniProt Q14671 828-1176, N971M;H972P;Q975C)
# PUM1 PUF domain R4-MPC, sequence (Q14671 828-1176 N971M/H972P/Q975C): as the sequence (Q14671 828-1176 C1007G/R1008H/Q1011L) above, with N144M, H145P, Q148C, G180C, H181R, L184Q counted along it
# In short: as §1
# [9] = target: PUM1 PUF domain R7-KQC (Homo sapiens, UniProt Q14671 828-1176, S1079K;N1080Q;E1083C)
# PUM1 PUF domain R7-KQC, sequence (Q14671 828-1176 S1079K/N1080Q/E1083C): as the sequence (Q14671 828-1176 C1007G/R1008H/Q1011L) above, with G180C, H181R, L184Q, S252K, N253Q, E256C counted along it
# In short: as §1
# [10] = target: PUM1 PUF domain R1-RTT (Homo sapiens, UniProt Q14671 828-1176, S863R;R864T;Q867T)
# PUM1 PUF domain R1-RTT, sequence (Q14671 828-1176 S863R/R864T/Q867T): as the sequence (Q14671 828-1176 C1007G/R1008H/Q1011L) above, with S36R, R37T, Q40T, G180C, H181R, L184Q counted along it
# In short: as §1
# PUM1 PUF domain R4-PFF, sequence (Q14671 828-1176 N971P/H972F/Q975F): as the sequence (Q14671 828-1176 C1007G/R1008H/Q1011L) above, with N144P, H145F, Q148F, G180C, H181R, L184Q counted along it
sequence,measurement,setting,value
GGCUAGAACUAGUGGAUCCCCCGGCGCCCGGCGGCUCGAGCCCGGGUAAGUGUACAUAGUCUGCAUGCCGCCGGGCGCCAUGCCUGCAGGUCGACUCUAGAAAACAUG,binding signal,[1],3.52 log2 enrichment (interaction score)
GGCUAGAACUAGUGGAUCCCCCGGCGCCCGGCGGCUCGAGCCCGGGUAAGUGUUAAUAGUCUGCAUGCCGCCGGGCGCCAUGCCUGCAGGUCGACUCUAGAAAACAUG,binding signal,[2],3.73 log2 enrichment (interaction score)
GGCUAGAACUAGUGGAUCCCCCGGCGCCCGGCGGCUCGAGCCCGGGUAAGUGUAAAUAGUCUGCAUGCCGCCGGGCGCCAUGCCUGCAGGUCGACUCUAGAAAACAUG,binding signal,[3],4.68 log2 enrichment (interaction score)
same,binding signal,[4],2.74 log2 enrichment (interaction score)
same,binding signal,[2],4.22 log2 enrichment (interaction score)
same,binding signal,[5],0.36 log2 enrichment (interaction score)
same,binding signal,[1],5.26 log2 enrichment (interaction score)
GGCUAGAACUAGUGGAUCCCCCGGCGCCCGGCGGCUCGAGCCCGGGUAAGCGUAAAUAGUCUGCAUGCCGCCGGGCGCCAUGCCUGCAGGUCGACUCUAGAAAACAUG,binding signal,[3],6.4 log2 enrichment (interaction score)
same,binding signal,[6],4.17 log2 enrichment (interaction score)
GGCUAGAACUAGUGGAUCCCCCGGCGCCCGGCGGCUCGAGCCCGGGUAAGUGUAUAUAGUCUGCAUGCCGCCGGGCGCCAUGCCUGCAGGUCGACUCUAGAAAACAUG,binding signal,[7],2.58 log2 enrichment (interaction score)
same,binding signal,[8],3.15 log2 enrichment (interaction score)
same,binding signal,[5],2.45 log2 enrichment (interaction score)
same,binding signal,[1],7.66 log2 enrichment (interaction score)
GGCUAGAACUAGUGGAUCCCCCGGCGCCCGGCGGCUCGAGCCCGGGUAAGUCUAAAUAGUCUGCAUGCCGCCGGGCGCCAUGCCUGCAGGUCGACUCUAGAAAACAUG,binding signal,[9],2.83 log2 enrichment (interaction score)
GGCUAGAACUAGUGGAUCCCCCGGCGCCCGGCGGCUCGAGCCCGGGUAAGUGUAAAUGGUCUGCAUGCCGCCGGGCGCCAUGCCUGCAGGUCGACUCUAGAAAACAUG,binding signal,[10],3.14 log2 enrichment (interaction score)
GGCUAGAACUAGUGGAUCCCCCGGCGCCCGGCGGCUCGAGCCCGGGUAAGUGUAAAAAGUCUGCAUGCCGCCGGGCGCCAUGCCUGCAGGUCGACUCUAGAAAACAUG,binding signal,[4],7.08 log2 enrichment (interaction score)
GGCUAGAACUAGUGGAUCCCCCGGCGCCCGGCGGCUCGAGCCCGGGUAAGUGUGAAUAGUCUGCAUGCCGCCGGGCGCCAUGCCUGCAGGUCGACUCUAGAAAACAUG,binding signal,[2],2.8 log2 enrichment (interaction score)
